Source: PubChem
Cardio protect: myocardial damage modulation in H9c2 cells; 0.63% of 360,000 active; protection from H2O2 cell death, % at 20 µM; H9c2 cardiomyocytes, H2O2 injury protection, ATPLite, 2 h; AID 588492;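 active = compounds giving at least 50% protection of heart cells from peroxide-induced death in the single-dose screen, raw or plate-pattern-corrected value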
Vif imaging: blocks HIV Vif function | HEK293T cells, Vif self-association by quenched fluorescence, imaging, 24 h | inhibition, % at 7.49 µM | 0.35% of 340,000 active; in the data active = inhibition above about 50%, passing the limit was not always enough
ARNT-TACC3 inh: ARNT/TACC3 interaction disruption; inhibition, % at 9.99 µM; AlphaScreen His-ARNT PAS-B/GST-TACC3 binding, luminescence; TACC3 fragment carries E629A point mutation; 0.66% of 390,000 active; AID 623870;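 active = mean inhibition of replicates at least 50% and at least half of replicates each reaching 50%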
Glyco luc inh: N-linked glycosylation inhibition; AID 588692; reporter increase, % at 12.5 µM; 0.23% of 360,000 active; D54 ERlucT glycosylation luciferase reporter, 24 h; percent of 100 nM tunicamycin response;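 active = mean luciferase reporter signal, scaled so untreated is 0 and the glycosylation-blocking control 100, at or above a set limit in every replicate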;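 also: luciferase carries N-glycosylation sites so blocking glycosylation raises the light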
aDG glyco act: alpha-DG glycosylation activation; 0.22% of 360,000 active; Pro5-aDG cells, alpha-DG glycosylation AlphaScreen (IIH6); 0% Pro5, 100% B10-LARGE cell signal; AID 624168; activation, % at 10 µM;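 active = activation of at least 8% versus controls, or a plate z-score of at least 8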;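 also: Pro5 are CHO cells carrying HIG-tagged alpha-DG that lacks glycosylation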
Hits are given with their value; 0 = inactive; - = no result shown; ! = not confirmed by another sample. Rows were chosen to be rich in hits. Some 1.7% of all compounds tested hit in one or more screens of this group.

SMILES	Cardio protect	Vif imaging	ARNT-TACC3 inh	Glyco luc inh	aDG glyco act
Cn1nnnc1Sc1ncnc2scc(-c3ccc(Cl)cc3)c12	0	148.9	-	0	0
CO[C@H]1CN(C)C(=O)c2cc(NC(=O)c3cnccn3)ccc2OC[C@H](C)N(C(=O)C2CC2)C[C@@H]1C	-	-	0	-	-
C[C@@H](NC(=O)C[C@@H]1CC[C@@H](NC(=O)CN2CCOCC2)[C@H](CO)O1)c1ccccc1	-	-	0	-	-
CCC(=O)N1CC[C@@H]2[C@H]1c1cc(-c3ccc(C(=O)N(C)C)cc3)ccc1N[C@@H]2CO	-	-	0	-	-
CCOC(=O)c1ccc(NC(=O)Cn2ncc(Cl)c(Cl)c2=O)cc1	0	0	-	0	0
CCOc1ccc(/C=N/NC(=O)c2cc3c(OC)cccc3[nH]2)cc1	0	0	0	50.3	0
CCCC#Cc1ccc2c(c1)O[C@@H](CN(C)S(=O)(=O)c1cccc(OC)c1)[C@@H](C)CN([C@@H](C)CO)S2(=O)=O	-	-	0	-	-
CC(=O)N(C)C[C@H]1Oc2ncc(C3=CCCC3)cc2C(=O)N([C@@H](C)CO)C[C@@H]1C	-	-	0	-	-
C=CCc1cccc(/C=N/NC(=O)CCCNc2ccc(C)cc2)c1O	0	0	0	0	0
COc1ccccc1-c1nc(S(=O)(=O)c2ccc(Cl)cc2)c(N(C)C)o1	0	53	0	0	0
Cn1c(-c2ccccc2)cc2c3no[n+]([O-])c3ccc21	0	61	0	0	0
Cn1c(=N)n(CC(=O)c2ccc(Cl)c(Cl)c2)c2ccccc21	0	0	0	0	7.4
COc1cc(OC)cc(C(=O)NC(C(=O)Nc2ccc3c(c2)OCO3)C(C)C)c1 (stereo not given)	0	125	0	0	0
O=C1CSC(=S)N1N=Cc1ccc(Cl)s1	0	0	61	0	0
Cc1[nH]n(C2=NCCS2)c(=O)c1N=Nc1cccc(C(F)(F)F)c1	61.7	0	0	0	0
CO[C@H]1CN(C)C(=O)c2cc(NC(=O)c3ccccc3)ccc2OC[C@H](C)N(CC2CC2)C[C@@H]1C	-	-	0	-	-
COC(=O)C(C(=O)OC)C(c1ccccc1)C(C(=O)c1ccccc1)[N+](=O)[O-] (stereo not given)	0	53	0	0	0
COc1cccc(C(=O)Nc2nnc(-c3ccc(Cl)cc3)o2)c1	67	-	0	0	0
O=C(C[C@@H]1CC[C@@H]2[C@H](COC[C@H](O)CN2CCC(F)(F)F)O1)NCc1ccc(Oc2ccccc2)cc1	-	-	0	-	-
COc1ccccc1N1CCN(Cc2cc(Br)c(O)c3ncccc23)CC1	0	-	-	0	0
CC(=NNC(=S)N1CCN(C2CCCCCC2)CC1)c1ccccn1	0	0	76.6	0	0
CC[C@H](C)C(=O)O[C@H]1CCC=C2C=C[C@H](C)[C@H](CC[C@@H]3C[C@@H](O)CC(=O)O3)[C@H]21	0	0	0	54.0	0
COc1ccc(Br)cc1/C=N/NC(=O)CNC(=O)/C=C/c1ccccc1	63.7	0	0	0	0
COc1ccc(Cc2n[nH]c(=O)c3ccccc23)cc1OC	61.9	0	0	0	0
C[C@@H]1CN([C@H](C)CO)C(=O)c2cc(-c3ccccc3F)cnc2O[C@H]1CN(C)C(=O)C1CCOCC1	-	-	0	-	-
SMILES	Cardio protect	Vif imaging	ARNT-TACC3 inh	Glyco luc inh	aDG glyco act
N=c1n(CC(=O)c2ccc(Br)cc2)c2ccccc2n1Cc1ccccc1	0	0	0	0	9.1
COc1ccccc1NC(=O)Cn1c(O)c(N=NC(=O)c2ccccc2O)c2ccccc21	0	116.5	0	0	0
C/C(=N\NC(=O)c1nnn(-c2nonc2N)c1CN1CCc2ccccc21)c1ccccc1O	58	0	0	0	0
COc1cccc(NC(=O)CN(C)C(=O)Cn2[nH]c(=O)c3ccccc3c2=O)c1	0	0	0	0	0
Cc1csc(SCCn2c(N3CCN(c4ccccc4)CC3)nc3c2c(=O)[nH]c(=O)n3C)n1	0	57	0	0	0
C[C@@H]1CN([C@@H](C)CO)C(=O)Cc2cc(NS(=O)(=O)c3ccc(Cl)cc3)ccc2O[C@@H]1CN(C)C	-	-	0	-	-
CC(C)NC(=O)Nc1cccc2c1O[C@@H](CN(C)C(=O)Nc1ccccc1)[C@H](C)CN([C@H](C)CO)C2=O	-	-	0	-	-
O=C(Nc1nnc(-c2ccc(Br)cc2)o1)C1=COCCO1	0	0	0	0	0
